Source: PubChem BioAssay (several laboratories)
Peg3 prom inh: reduces Peg3 promoter-driven luciferase expression in HeLa | HeLa PEG-Prom luciferase reporter, luminescence, overnight | inhibition, % at 20 µM | actives 1.7% (n = 360,000) | AID 588405;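 active means inhibition of at least 50% at 20 µM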
ABHD5-PLIN5 inh: blocks binding of human ABHD5 to perilipin-5. actives 0.78% (n = 360,000). Split G. princeps luciferase complementation, luminescence, 4 h. Q00G26+Q8WTS1. inhibition, % at 4 µM;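 active means inhibition above the mean inhibition across every tested compound plus 3 SD, cut at about 22% in these data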;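 further: 0% = DMSO only wells and the 100% control is not disclosed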
HIF-2a block: HIF-2a inhibition; AID 624352; 786-0 RCC cells HIF-2a reporter, luciferase luminescence, overnight; inhibition, % at 18.8 µM; actives 0.72% (n = 360,000);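 active means inhibition of the luminescence signal of 40% or more relative to plate controls, in a single-dose primary screen at 18.75 µM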
KKLEB tox: counter-screen for CF NF-kB inhibitors: cytotoxicity. actives 0.36% (n = 360,000). KKLEB CF airway cells viability, ATPlite luminescence, overnight; hits give low values; cells stimulated with P. aeruginosa culture filtrate. activity change (cytotoxicity), % at 5 µM;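 active means corrected activity change at or below -50% at 5 µM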
Mdm2 MdmX PPI: inhibitors of human Mdm2/MdmX interaction | O15151+Q00987 | SaOS-2 split-luciferase Mdm2/MdmX complementation, luminescence | inhibition, % at 8 µM | actives 3% (n = 330,000);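 active means inhibition of at least 50% at 8 µM in the primary screen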
CF NFkB inh: inhibitors of cystic fibrosis induced NF-kB; actives 0.86% (n = 360,000); inhibition, % at 5 µM; KKLEB NF-kB-GFP reporter, PAF-induced, GFP fluorescence overnight;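 active means at least 50% inhibition at 5 µM, scaled per plate between neutral and stimulator controls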;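 further: PAF is a Pseudomonas aeruginosa culture filtrate used as stimulus; plate controls were PAF-stimulated DMSO wells for no effect and unstimulated DMSO wells for full effect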
Mdm2 MdmX conf: confirmation of human Mdm2/MdmX interaction inhibitors; shares compounds with Mdm2 MdmX PPI; Mdm2-MdmX binding, luminescent assay; inhibition, % at 8 µM; actives 55% (n = 10,000); AID 489028; in the data active means inhibition above about 40%
FLuc counter: full-length luciferase inhibition in Mdm2/MdmX counter-screen | shares compounds with Mdm2 MdmX PPI | SaOS-2 full-length luciferase counterscreen, luminescence | inhibition, % at 8 µM | actives 77% (n = 6,200);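 active means mean inhibition at 8 µM reaching about 37%, which flags the compound as non-specific, limit read from the data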;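 further: p53-null SaOS-2 cells with luciferase driven by a doxycycline-inducible promoter; compound on cells about two nights before reading with doxycycline added after day one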
The depositor's hits bear a star. An excerpt weighted towards active compounds, which were near 4.6% of everything screened.

`CS(=O)(=O)N1CCN(c2ccccc2NC(=O)c2ccc([N+](=O)[O-])o2)CC1` gave Peg3 prom inh 18, ABHD5-PLIN5 inh -7, HIF-2a block -14, KKLEB tox 2, Mdm2 MdmX PPI 25 and CF NFkB inh -44.
`Cc1ccc(NC(=O)c2cc(C(C)(C)C)nn2Cc2ccccc2)cc1` gave Peg3 prom inh 3, ABHD5-PLIN5 inh -10, HIF-2a block -42, KKLEB tox -4, Mdm2 MdmX PPI 74*, CF NFkB inh -10, Mdm2 MdmX conf 55* and FLuc counter 59*.
`COc1cc2c(cc1O)CC[C@@H]1[C@@H]2CC[C@]2(C)[C@@H](O)CC[C@@H]12` gave Peg3 prom inh 28, ABHD5-PLIN5 inh 11, HIF-2a block 23, KKLEB tox 2, Mdm2 MdmX PPI 42 and CF NFkB inh 39.
`Cc1occc1C(=O)N/N=C/C1=C(N2CCOCC2)C(=C/c2ccc(Cl)cc2Cl)/CC1` gave Peg3 prom inh 13, ABHD5-PLIN5 inh -1, HIF-2a block 2, KKLEB tox -11 and CF NFkB inh -2.
CCCCCCOc1ccc(/C(C)=N/NC2=NCCN2)cc1[N+](=O)[O-] was read as Peg3 prom inh 111*, ABHD5-PLIN5 inh 8, HIF-2a block -154, KKLEB tox -8, Mdm2 MdmX PPI 52*, CF NFkB inh -2, Mdm2 MdmX conf 71* and FLuc counter 106*.
`COc1cc(Nc2c3c(nc4ccccc24)CCC3)cc(OC)c1OC` gave Peg3 prom inh 6, ABHD5-PLIN5 inh 10, HIF-2a block 3, KKLEB tox -24, Mdm2 MdmX PPI 88*, CF NFkB inh -1, Mdm2 MdmX conf 74* and FLuc counter 63*.
Screening c1ccc(-[n+]2nc(Nc3cccc4ccccc34)sc2-c2c3ccccc3cc3ccccc23)cc1 returned Peg3 prom inh 12, ABHD5-PLIN5 inh 11, HIF-2a block -30, KKLEB tox -29, Mdm2 MdmX PPI 65*, CF NFkB inh 46, Mdm2 MdmX conf 80* and FLuc counter 24.
For COc1cccc(/C=N/Nc2ccc([N+](=O)[O-])cn2)c1O the results were Peg3 prom inh 59*, ABHD5-PLIN5 inh 10, HIF-2a block 78*, KKLEB tox -91*, Mdm2 MdmX PPI 93*, CF NFkB inh 100*, Mdm2 MdmX conf 91* and FLuc counter 53*.
Screening COCC(C)n1c(SCC(=O)Nc2cccnc2Cl)nc2ccccc2c1=O (stereo not drawn) returned Peg3 prom inh 5, ABHD5-PLIN5 inh 4, HIF-2a block 7, KKLEB tox 10 and CF NFkB inh -8.
CC(C)n1c(O)c(/C=C2\C=NN=C2c2ccccc2)sc1=S was read as Peg3 prom inh 11, ABHD5-PLIN5 inh -14, HIF-2a block 6, KKLEB tox 8, Mdm2 MdmX PPI 61*, CF NFkB inh 58*, Mdm2 MdmX conf 43* and FLuc counter 48*.
COc1cc(/C=C2\SC(N)=NC2=O)ccc1OCC(=O)Nc1ccc(C)cc1 was read as Peg3 prom inh -15, ABHD5-PLIN5 inh 8, HIF-2a block -14, KKLEB tox -11, Mdm2 MdmX PPI 57*, CF NFkB inh -13 and Mdm2 MdmX conf -21.
Screening CC1CC(N(C(=O)c2ccc(Cl)cc2)c2ccccc2)c2ccccc2N1C(=O)c1ccco1 (stereo not drawn) returned Peg3 prom inh 28, ABHD5-PLIN5 inh -3, HIF-2a block 24, KKLEB tox -4, Mdm2 MdmX PPI 50*, CF NFkB inh 16 and Mdm2 MdmX conf 31.
`O=C(NCCN1CCNC1=O)c1ccc2sc([C@@H]3O[C@H](CO)[C@H](O)[C@H](O)[C@H]3O)nc2c1` gave Peg3 prom inh -19, ABHD5-PLIN5 inh -12, HIF-2a block 5, KKLEB tox -7 and CF NFkB inh -5.
Screening CC(=O)NNc1nc(-c2ccccc2)c2cc(Cl)ccc2n1 returned Peg3 prom inh 2, ABHD5-PLIN5 inh -4, HIF-2a block 19, KKLEB tox -2 and CF NFkB inh -26.
`COc1ccc(Nc2nc(N3CCOCC3)nc(N3CCOCC3)n2)cc1Cl` gave Peg3 prom inh -4, ABHD5-PLIN5 inh 10, HIF-2a block 3, KKLEB tox 14, Mdm2 MdmX PPI 61*, CF NFkB inh -19 and Mdm2 MdmX conf 22.
Cc1c(C(=O)N2CCC2(C)C(=O)O)oc2ccccc12 (stereo not drawn) was read as Peg3 prom inh -2, ABHD5-PLIN5 inh 0, HIF-2a block 20, KKLEB tox -21 and CF NFkB inh 6.
For COc1cccc(-c2cc(C(F)(F)F)n3ncc(C(=O)N4CCc5ccccc5C4)c3n2)c1 the results were Peg3 prom inh 12, ABHD5-PLIN5 inh -2, HIF-2a block 30, KKLEB tox -7, Mdm2 MdmX PPI 17 and CF NFkB inh -4.
COc1ccc(C(=O)NCCS(=O)(=O)N2CCc3ccccc3C2)cc1OC was read as Peg3 prom inh 4, ABHD5-PLIN5 inh -4, HIF-2a block 3, KKLEB tox 8, Mdm2 MdmX PPI 16 and CF NFkB inh -13.
`COc1cc(OC)c2c(-c3cccc(-c4ccc(OC)c(OC)c4)c3)cc(=O)oc2c1` gave Peg3 prom inh -18, ABHD5-PLIN5 inh 13, HIF-2a block -2, KKLEB tox -13, Mdm2 MdmX PPI 63*, CF NFkB inh 48, Mdm2 MdmX conf 52* and FLuc counter 86*.
For Cc1ccc(S(=O)(=O)CCC(=O)Nc2nc(-c3ccncc3)cs2)cc1 the results were Peg3 prom inh 30, ABHD5-PLIN5 inh -4, HIF-2a block 5, KKLEB tox -8, Mdm2 MdmX PPI 88*, CF NFkB inh 26, Mdm2 MdmX conf 58* and FLuc counter 37*.
For CCOc1ccccc1C(=O)NC1CCNCC1 the results were Peg3 prom inh 10, ABHD5-PLIN5 inh 10, HIF-2a block 12, KKLEB tox 0, Mdm2 MdmX PPI 2 and CF NFkB inh 12.
`CCC(=O)N1CCC1(C)C(=O)Nc1ccc2c(c1)CCN2C(C)=O` (stereo not drawn) gave Peg3 prom inh -9, ABHD5-PLIN5 inh -1, HIF-2a block 1, KKLEB tox -4 and CF NFkB inh 5.
O=C(C[n+]1ccc2ccccc2c1)c1cccc2ccccc12 was read as Peg3 prom inh -16, ABHD5-PLIN5 inh 3, HIF-2a block 12, KKLEB tox -7, Mdm2 MdmX PPI -6 and CF NFkB inh 12.
